Data from ChEMBL document CHEMBL2218924, “A broad activity screen in support of a chemogenomic map for kinase signalling research and drug discovery” (Biochem J, 2013).

Tests used:
[1] = target: T1, Serine/threonine-protein kinase TBK1 (Homo sapiens) (UniProt Q9UHD2); conditions: at 10 µM
T1 sequence (whole entry): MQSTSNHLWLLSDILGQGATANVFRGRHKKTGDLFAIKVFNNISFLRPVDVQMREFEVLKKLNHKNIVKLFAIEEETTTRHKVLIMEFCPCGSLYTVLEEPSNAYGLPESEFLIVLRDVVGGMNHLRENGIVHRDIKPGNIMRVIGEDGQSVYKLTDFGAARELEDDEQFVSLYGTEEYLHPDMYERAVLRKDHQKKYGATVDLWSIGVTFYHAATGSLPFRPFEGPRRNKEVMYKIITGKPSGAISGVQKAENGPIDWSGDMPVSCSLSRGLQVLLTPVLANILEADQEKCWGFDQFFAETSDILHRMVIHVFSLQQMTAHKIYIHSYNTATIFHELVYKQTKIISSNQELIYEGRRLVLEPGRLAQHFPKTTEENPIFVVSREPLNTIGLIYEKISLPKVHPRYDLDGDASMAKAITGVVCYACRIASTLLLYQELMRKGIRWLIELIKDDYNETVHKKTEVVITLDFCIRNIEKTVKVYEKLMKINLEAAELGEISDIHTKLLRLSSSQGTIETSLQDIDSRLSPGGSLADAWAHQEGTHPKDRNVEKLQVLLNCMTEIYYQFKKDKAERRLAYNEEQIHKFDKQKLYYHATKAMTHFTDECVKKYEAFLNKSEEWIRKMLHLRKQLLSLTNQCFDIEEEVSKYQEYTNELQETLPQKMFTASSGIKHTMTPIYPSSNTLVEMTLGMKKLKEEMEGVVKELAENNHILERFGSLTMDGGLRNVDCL

[2] = target: T2, TGF-beta receptor type-1 (Homo sapiens) (UniProt P36897); conditions: at 1 µM
T2 sequence (whole entry): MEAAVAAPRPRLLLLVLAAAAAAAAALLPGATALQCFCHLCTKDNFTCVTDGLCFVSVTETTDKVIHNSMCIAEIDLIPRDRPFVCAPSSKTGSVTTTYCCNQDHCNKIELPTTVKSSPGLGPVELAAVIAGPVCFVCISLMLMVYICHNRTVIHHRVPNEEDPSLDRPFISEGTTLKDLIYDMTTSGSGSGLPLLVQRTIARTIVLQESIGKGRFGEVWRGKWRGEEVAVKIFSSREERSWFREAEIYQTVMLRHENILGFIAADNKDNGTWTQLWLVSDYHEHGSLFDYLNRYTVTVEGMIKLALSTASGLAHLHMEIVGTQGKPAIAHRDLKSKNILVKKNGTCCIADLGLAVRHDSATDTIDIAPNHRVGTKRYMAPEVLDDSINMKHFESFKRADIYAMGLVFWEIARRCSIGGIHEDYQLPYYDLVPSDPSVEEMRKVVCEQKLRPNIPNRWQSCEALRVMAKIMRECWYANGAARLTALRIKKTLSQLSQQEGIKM

[3] = target: T2, TGF-beta receptor type-1 (Homo sapiens); conditions: at 10 µM
[4] = target: Insulin-like growth factor 1 receptor (Homo sapiens) (UniProt P08069); conditions: at 1 µM
[5] = target: Insulin-like growth factor 1 receptor (Homo sapiens) (UniProt P08069); conditions: at 10 µM
[6] = target: T3, Inhibitor of nuclear factor kappa-B kinase subunit alpha (Homo sapiens) (UniProt O15111); conditions: at 1 µM
T3 sequence (whole entry): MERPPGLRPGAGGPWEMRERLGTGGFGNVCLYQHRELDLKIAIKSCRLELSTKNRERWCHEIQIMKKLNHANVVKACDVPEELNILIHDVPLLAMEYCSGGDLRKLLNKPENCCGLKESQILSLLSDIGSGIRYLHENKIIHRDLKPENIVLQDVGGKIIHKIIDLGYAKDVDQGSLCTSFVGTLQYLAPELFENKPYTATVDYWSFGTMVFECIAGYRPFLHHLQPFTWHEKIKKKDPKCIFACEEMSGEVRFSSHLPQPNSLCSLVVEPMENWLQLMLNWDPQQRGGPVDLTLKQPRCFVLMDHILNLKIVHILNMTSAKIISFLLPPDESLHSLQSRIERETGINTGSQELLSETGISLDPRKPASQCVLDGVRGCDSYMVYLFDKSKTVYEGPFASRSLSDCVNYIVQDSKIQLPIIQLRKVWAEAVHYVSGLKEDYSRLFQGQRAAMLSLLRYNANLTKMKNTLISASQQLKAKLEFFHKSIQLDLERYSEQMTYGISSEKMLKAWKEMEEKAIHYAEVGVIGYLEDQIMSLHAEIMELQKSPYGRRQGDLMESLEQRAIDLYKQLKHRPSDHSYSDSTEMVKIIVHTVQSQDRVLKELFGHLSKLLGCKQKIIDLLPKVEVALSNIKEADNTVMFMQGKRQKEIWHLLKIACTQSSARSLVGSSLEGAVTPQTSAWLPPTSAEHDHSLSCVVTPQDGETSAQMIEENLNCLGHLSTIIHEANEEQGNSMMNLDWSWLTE

[7] = target: T3, Inhibitor of nuclear factor kappa-B kinase subunit alpha (Homo sapiens); conditions: at 10 µM
[8] = target: T4, Inhibitor of nuclear factor kappa-B kinase subunit beta (Homo sapiens) (UniProt O14920); conditions: at 1 µM
T4 sequence (whole entry): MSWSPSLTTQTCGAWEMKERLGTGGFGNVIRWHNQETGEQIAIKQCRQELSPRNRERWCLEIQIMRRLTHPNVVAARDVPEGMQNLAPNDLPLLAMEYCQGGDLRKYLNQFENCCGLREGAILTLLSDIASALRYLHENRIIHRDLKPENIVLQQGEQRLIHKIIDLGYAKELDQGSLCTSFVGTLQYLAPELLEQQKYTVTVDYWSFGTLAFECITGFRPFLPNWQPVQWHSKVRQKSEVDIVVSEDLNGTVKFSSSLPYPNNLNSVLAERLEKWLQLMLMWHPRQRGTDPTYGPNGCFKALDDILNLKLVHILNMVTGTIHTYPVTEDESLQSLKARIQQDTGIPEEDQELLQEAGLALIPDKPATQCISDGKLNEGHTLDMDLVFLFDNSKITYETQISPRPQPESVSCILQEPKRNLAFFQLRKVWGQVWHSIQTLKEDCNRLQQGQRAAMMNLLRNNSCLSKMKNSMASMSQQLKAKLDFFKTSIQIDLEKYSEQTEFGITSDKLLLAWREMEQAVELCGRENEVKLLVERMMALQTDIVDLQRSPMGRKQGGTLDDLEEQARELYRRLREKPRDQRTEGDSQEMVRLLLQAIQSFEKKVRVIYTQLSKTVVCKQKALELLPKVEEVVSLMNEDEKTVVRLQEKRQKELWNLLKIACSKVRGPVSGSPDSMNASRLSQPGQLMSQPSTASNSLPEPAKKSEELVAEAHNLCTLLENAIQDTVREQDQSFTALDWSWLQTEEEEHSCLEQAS

[9] = target: T4, Inhibitor of nuclear factor kappa-B kinase subunit beta (Homo sapiens); conditions: at 10 µM
[10] = target: Insulin receptor (Homo sapiens) (UniProt P06213); conditions: at 1 µM
Insulin receptor (Homo sapiens), sequence (P06213 28-758 limits assumed): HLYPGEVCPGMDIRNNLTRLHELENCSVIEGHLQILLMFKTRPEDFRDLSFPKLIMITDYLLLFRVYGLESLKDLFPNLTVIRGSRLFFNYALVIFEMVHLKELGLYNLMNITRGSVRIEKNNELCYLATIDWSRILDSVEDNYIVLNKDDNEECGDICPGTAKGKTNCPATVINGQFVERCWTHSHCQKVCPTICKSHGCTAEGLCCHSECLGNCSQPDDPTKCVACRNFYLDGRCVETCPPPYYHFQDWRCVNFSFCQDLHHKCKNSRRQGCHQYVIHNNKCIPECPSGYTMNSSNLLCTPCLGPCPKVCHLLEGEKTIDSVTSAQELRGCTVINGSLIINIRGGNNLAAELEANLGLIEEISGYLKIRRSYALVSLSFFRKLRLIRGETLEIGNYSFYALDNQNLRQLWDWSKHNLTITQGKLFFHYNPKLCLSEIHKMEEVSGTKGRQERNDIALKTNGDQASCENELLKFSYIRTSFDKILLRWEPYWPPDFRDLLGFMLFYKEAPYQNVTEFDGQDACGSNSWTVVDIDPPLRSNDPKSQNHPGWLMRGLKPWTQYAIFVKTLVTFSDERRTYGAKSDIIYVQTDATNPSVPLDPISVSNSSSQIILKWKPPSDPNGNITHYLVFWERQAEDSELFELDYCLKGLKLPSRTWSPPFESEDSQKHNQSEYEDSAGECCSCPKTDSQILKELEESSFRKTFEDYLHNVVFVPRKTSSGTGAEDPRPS
Insulin receptor (Homo sapiens), sequence (P06213 763-1382 limits assumed): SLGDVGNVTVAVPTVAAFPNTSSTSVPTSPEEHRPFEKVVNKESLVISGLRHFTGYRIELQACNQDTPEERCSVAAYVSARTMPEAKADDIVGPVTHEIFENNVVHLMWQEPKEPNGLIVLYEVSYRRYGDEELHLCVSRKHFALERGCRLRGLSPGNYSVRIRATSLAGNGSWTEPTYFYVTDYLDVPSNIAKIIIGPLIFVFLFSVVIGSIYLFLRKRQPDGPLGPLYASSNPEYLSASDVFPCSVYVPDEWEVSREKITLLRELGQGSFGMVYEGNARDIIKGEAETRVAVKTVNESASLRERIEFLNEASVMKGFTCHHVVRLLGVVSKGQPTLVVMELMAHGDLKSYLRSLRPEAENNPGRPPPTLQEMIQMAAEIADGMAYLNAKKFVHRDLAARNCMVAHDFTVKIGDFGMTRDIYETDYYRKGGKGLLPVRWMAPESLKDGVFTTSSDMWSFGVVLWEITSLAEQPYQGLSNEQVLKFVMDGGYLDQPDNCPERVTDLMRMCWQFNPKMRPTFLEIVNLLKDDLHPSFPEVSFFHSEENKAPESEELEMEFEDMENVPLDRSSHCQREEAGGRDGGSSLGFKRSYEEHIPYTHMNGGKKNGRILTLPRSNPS

Insulin-like growth factor 1 receptor (Homo sapiens), sequence (P08069 31-736 limits assumed): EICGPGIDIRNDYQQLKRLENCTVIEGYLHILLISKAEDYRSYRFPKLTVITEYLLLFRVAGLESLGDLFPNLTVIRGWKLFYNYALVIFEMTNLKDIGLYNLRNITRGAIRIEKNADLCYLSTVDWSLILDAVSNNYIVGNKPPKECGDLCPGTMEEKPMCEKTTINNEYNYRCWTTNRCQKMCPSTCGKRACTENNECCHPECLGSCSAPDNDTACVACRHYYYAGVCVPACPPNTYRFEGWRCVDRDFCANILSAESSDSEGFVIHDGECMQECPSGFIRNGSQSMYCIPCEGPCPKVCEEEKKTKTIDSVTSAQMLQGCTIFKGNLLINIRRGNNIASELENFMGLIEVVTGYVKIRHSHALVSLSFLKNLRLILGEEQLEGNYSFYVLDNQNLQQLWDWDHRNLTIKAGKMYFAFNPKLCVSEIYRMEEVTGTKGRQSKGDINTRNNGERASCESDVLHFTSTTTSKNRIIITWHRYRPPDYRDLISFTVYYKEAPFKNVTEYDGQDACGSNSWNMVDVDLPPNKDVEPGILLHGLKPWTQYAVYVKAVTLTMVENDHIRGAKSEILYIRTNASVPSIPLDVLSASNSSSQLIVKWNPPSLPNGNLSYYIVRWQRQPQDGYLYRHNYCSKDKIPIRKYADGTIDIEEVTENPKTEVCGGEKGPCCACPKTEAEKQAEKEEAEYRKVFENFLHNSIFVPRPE
Insulin-like growth factor 1 receptor (Homo sapiens), sequence (P08069 741-1367 limits assumed): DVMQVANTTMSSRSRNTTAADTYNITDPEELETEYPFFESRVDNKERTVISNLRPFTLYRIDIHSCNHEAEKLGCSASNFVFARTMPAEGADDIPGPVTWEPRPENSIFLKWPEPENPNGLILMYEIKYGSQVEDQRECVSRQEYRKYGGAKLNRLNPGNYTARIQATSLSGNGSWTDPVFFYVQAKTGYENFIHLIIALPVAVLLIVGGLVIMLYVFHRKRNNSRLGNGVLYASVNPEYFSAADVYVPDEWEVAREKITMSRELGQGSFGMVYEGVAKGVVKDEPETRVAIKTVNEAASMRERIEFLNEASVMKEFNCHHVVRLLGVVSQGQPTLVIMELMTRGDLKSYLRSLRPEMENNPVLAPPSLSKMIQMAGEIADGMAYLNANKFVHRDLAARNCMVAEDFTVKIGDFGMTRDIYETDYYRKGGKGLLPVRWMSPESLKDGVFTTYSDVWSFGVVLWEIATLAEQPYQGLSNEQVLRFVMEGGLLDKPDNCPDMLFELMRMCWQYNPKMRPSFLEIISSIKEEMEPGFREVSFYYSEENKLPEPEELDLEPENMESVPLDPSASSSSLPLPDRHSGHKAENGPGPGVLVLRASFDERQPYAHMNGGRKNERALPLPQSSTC

Structure (SMILES)	residual activity [1]	residual activity [2]	residual activity [3]	residual activity [4]	residual activity [5]	residual activity [6]	residual activity [7]	residual activity [8]	residual activity [9]	residual activity [10]
O=C(Nc1cccc(Nc2nccc(Nc3cccc(C(F)(F)F)c3)n2)c1)C1CC1	32%	105%	72%	90%	96%	113%	88%	74%	52%	22%
COc1ccc(S(=O)(=O)N(CCO)c2ccccc2CN(C)C/C=C/c2ccc(Cl)cc2)cc1	56%	97%	92%	94%	93%	117%	108%	115%	110%	91%
Oc1ccc(Nc2nc(-c3ccc(Cl)cc3)cs2)cc1	80%	123%	100%	103%	108%	102%	134%	115%	110%	112%
Cc1cccc(-c2[nH]c(C(C)(C)C)nc2-c2ccc3c(c2)OCO3)n1	72%	10%	0%	106%	96%					
Oc1c2ccccc2c2c3c(cccc13)N=N2	11%	88%	74%	92%	49%	57%	21%	78%	43%	81%
COc1ccc(CNc2nc(N(CCO)CCO)nc3c2ncn3C(C)C)cc1	55%	88%	74%	94%	88%	101%	102%	112%	99%	99%
Nc1n[nH]c2nnc(-c3c(-c4ccccc4)nn4ccccc34)cc12	67%	88%	83%	82%	76%	115%	107%	102%	102%	70%
CCC(=O)Nc1ccc2ncnc(Nc3cccc(Br)c3)c2c1	68%	75%	94%	97%	102%	121%	125%	112%	97%	110%
CC(C)n1cnc2/c(=N/c3cccc(Cl)c3)nc(NCCO)[nH]c21	33%	79%	85%	72%	31%	114%	98%	102%	85%	83%
O=C(O)c1ccc2c3c1cccc3c(=O)n1c3ccccc3nc21	4%	111%	102%	113%	107%	109%	106%	112%	93%	117%
O=C1Nc2cc(Br)ccc2/C1=C1/Nc2ccccc2/C1=N\O	15%	88%	77%	99%	101%	105%	100%	101%	85%	75%
O=[N+]([O-])c1ccc(-c2nc(-c3ccc(F)cc3)c(-c3ccncc3)[nH]2)cc1	76%	61%	59%	97%	105%	119%	99%	129%	111%	107%
O=C1NC(=O)c2cc(Nc3ccc(F)cc3)c(Nc3ccc(F)cc3)cc21	54%	78%	76%	90%	77%	111%	113%	108%	95%	115%
Nc1ccc2ncnc(NCCc3ccc(Oc4ccccc4)cc3)c2c1	62%	117%	112%	116%	119%	107%	101%	115%	110%	139%
Cc1ccc(S(=O)(=O)/C=C/C#N)cc1	81%	98%	81%	88%	98%	100%	100%	108%	107%	94%
Ic1cccc(CSc2nnc(-c3ccncc3)o2)c1	6%	82%	79%	79%	95%	80%	72%	87%	79%	93%
